For 40 sequences, binding signal results are on record in paper PMC13541613, “GHT-SELEX demonstrates unexpectedly high intrinsic sequence specificity and complex DNA binding of many human transcription factors”.

Sequence of ZNF721 full-length (Q8TF20 other isoform, or with tags, fused parts or gaps): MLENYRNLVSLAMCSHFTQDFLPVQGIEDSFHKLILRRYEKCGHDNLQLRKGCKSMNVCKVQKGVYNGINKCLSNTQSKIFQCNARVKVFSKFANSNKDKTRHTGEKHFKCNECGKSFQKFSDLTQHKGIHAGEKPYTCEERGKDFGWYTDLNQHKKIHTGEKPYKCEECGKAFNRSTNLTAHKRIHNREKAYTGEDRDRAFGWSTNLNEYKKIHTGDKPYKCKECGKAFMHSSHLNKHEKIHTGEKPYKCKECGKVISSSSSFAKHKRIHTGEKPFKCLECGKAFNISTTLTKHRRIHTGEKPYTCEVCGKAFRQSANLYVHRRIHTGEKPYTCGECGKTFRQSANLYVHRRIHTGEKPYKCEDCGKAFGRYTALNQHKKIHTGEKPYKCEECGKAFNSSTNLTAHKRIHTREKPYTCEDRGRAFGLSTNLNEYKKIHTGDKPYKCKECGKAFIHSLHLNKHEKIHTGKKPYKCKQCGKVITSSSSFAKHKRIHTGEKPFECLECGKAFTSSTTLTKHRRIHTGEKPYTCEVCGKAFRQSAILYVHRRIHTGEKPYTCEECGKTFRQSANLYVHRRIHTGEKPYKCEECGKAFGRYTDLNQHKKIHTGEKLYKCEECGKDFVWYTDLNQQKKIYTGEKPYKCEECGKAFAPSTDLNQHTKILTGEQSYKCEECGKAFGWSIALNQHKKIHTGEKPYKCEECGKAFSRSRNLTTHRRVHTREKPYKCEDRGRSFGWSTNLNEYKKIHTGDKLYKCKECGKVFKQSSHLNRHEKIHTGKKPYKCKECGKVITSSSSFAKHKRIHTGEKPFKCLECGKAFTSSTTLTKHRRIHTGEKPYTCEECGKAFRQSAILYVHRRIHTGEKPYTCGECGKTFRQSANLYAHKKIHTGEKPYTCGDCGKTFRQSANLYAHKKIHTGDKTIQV

In one assay the target is ZNF721 full-length (Homo sapiens, UniProt Q8TF20-2 1-923). As to the kind of experiment: HT-SELEX; 20 mM HEPES pH 7, 140 mM KCl, 5 mM NaCl, 1 mM K2HPO4, 2 mM MgSO4, 100 uM EGTA, ZnSO4, 0.1% Tween20; room temperature, 1 h; high values mean tight binding. As to conditions: protein: ivt; tags: eGFP (N-terminal); dsDNA, one strand shown. An outline of the steps:
(§1)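 The binding signal is a relative k-mer count in selected reads, and higher values mean tighter binding. To obtain these reads, bead-bound tagged transcription factor (full-length or DNA-binding-domain fragment, produced in HEK293 lysate or cell-free extract) was mixed with a randomized 40-base DNA library for 1 h at room temperature in low-stringency HEPES/KCl buffer with Tween20. Bound DNA was recovered by washing and heat elution, PCR-amplified through successive cycles and sequenced on Illumina (~3 million 60 bp reads per sample).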
The sequence CCCCCCCATC showed a binding signal of 0.115 relative 10-mer count.

Consider AGCATCCCCA, for which the binding signal was 0.136 relative 10-mer count.

The sequence CCCCCCCACG displayed a binding signal of 0.116 relative 10-mer count.

ACACTTCATA returned a binding signal of 0.548 relative 10-mer count.

For the sequence CCCCCACCAA, the binding signal turned out to be 0.115 relative 10-mer count.

For CCCACCCCTA, the binding signal is 0.119 relative 10-mer count.

In turn, CACCACCCTC returned a binding signal of 0.111 relative 10-mer count.

Consider AAGCAGCGTA, for which the binding signal stood at 0.162 relative 10-mer count.

CCCTTCCCCC displayed a binding signal of 0.141 relative 10-mer count.

The sequence CGCCCCTCCC showed a binding signal of 0.158 relative 10-mer count.

Take CCCCCGTCCC: the binding signal stood at 0.173 relative 10-mer count.

For ACCCGCCCCA, the binding signal was 0.109 relative 10-mer count.

In the case of CCTCCCCACC, the binding signal came out at 0.255 relative 10-mer count.

On to CCCCGCCCCG, for which the binding signal turned out to be 0.144 relative 10-mer count.

Sequence CCTCCCTCCC registered a binding signal of 0.179 relative 10-mer count.

For the sequence AAAAAAGGTA, the binding signal was 0.109 relative 10-mer count.

For AGCATACCCC, the binding signal was determined as 0.144 relative 10-mer count.

For CCCCCACCAC, the binding signal came out at 0.312 relative 10-mer count.

In the case of CACCCAACCC, the binding signal worked out at 0.123 relative 10-mer count.

Sequence CCACCCCACA yielded a binding signal of 0.163 relative 10-mer count.

Turning to AAGTGTATCC, the binding signal was determined as 0.292 relative 10-mer count.

As to CCCCCAGCCC, the binding signal was found to be 0.146 relative 10-mer count.

Regarding CCCGCCCACC, the binding signal stood at 0.259 relative 10-mer count.

Sequence CAGCATCCCC showed a binding signal of 0.143 relative 10-mer count.

Take CCAGCCCACC: the binding signal stood at 0.12 relative 10-mer count.

Regarding CCCCGCTCCC, the binding signal stood at 0.139 relative 10-mer count.

For AGGGGGTGGG, the binding signal is 0.201 relative 10-mer count.

For ACCCTCCCCC, the binding signal is 0.176 relative 10-mer count.

CACCCCCCCC showed a binding signal of 0.217 relative 10-mer count.

CCACCCCACG came in with a binding signal of 0.131 relative 10-mer count.

In the case of AAAAAAGCAG, the binding signal is 0.862 relative 10-mer count.

As to CACCCACCTC, the binding signal was 0.109 relative 10-mer count.

CCGCCCCACC showed a binding signal of 0.257 relative 10-mer count.

ACCCACCTCC had a binding signal of 0.125 relative 10-mer count.

The sequence CCATCCCCCC yielded a binding signal of 0.155 relative 10-mer count.

Regarding AGGGGGGAGG, the binding signal came out at 0.149 relative 10-mer count.

ACCACCACCC returned a binding signal of 0.189 relative 10-mer count.

CGAAAAAACA showed a binding signal of 0.153 relative 10-mer count.

Sequence CCCGCCCCCC had a binding signal of 0.264 relative 10-mer count.

Consider GAAAAAAGCA, for which the binding signal worked out at 0.344 relative 10-mer count.

The target of the next assay is ZNF721 DBD1 (Homo sapiens, UniProt Q8TF20-2 29-461). Described as above. The settings on record: protein: ivt; tags: eGFP (N-terminal); dsDNA, one strand shown. An outline of the steps: as §1
Sequence of ZNF721 DBD1 (Q8TF20 17-449): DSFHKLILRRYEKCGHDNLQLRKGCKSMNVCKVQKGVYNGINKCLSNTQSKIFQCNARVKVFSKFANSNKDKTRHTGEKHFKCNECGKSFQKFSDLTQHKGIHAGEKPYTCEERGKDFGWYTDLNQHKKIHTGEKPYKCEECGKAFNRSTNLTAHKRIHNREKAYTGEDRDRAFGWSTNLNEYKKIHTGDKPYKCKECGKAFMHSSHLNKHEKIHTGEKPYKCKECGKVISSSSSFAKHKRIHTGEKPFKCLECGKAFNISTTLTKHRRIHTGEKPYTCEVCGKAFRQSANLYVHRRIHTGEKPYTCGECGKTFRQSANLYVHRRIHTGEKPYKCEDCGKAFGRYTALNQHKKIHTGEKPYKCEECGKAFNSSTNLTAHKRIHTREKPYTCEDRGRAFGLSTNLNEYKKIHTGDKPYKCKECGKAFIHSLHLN
With CCCCCCCATC, the binding signal is 0.00358 relative 10-mer count.

As for AGCATCCCCA, the binding signal came out at 0.0121 relative 10-mer count.

CCCCCCCACG: the binding signal came out at 0.00399 relative 10-mer count.

As for ACACTTCATA, the binding signal turned out to be 0.649 relative 10-mer count.

The sequence CCCCCACCAA returned a binding signal of 0.00431 relative 10-mer count.

CCCACCCCTA: the binding signal came to 0.00431 relative 10-mer count.

Regarding CACCACCCTC, the binding signal was determined as 0.00537 relative 10-mer count.

Consider AAGCAGCGTA, for which the binding signal worked out at 0.00124 relative 10-mer count.

In turn, CCCTTCCCCC came in with a binding signal of 0.00633 relative 10-mer count.

CGCCCCTCCC came in with a binding signal of 0.00605 relative 10-mer count.

Consider CCCCCGTCCC, for which the binding signal worked out at 0.00642 relative 10-mer count.

Turning to ACCCGCCCCA, the binding signal turned out to be 0.00307 relative 10-mer count.

In turn, CCTCCCCACC had a binding signal of 0.0111 relative 10-mer count.

In turn, CCCCGCCCCG registered a binding signal of 0.00486 relative 10-mer count.

CCTCCCTCCC: the binding signal amounted to 0.00931 relative 10-mer count.

AAAAAAGGTA: the binding signal came out at 0.00752 relative 10-mer count.

In the case of AGCATACCCC, the binding signal stood at 0.0115 relative 10-mer count.

CCCCCACCAC: the binding signal was determined as 0.0133 relative 10-mer count.

Consider CACCCAACCC, for which the binding signal was 0.005 relative 10-mer count.

Take CCACCCCACA: the binding signal stood at 0.00564 relative 10-mer count.

AAGTGTATCC gave a binding signal of 0.241 relative 10-mer count.

As to CCCCCAGCCC, the binding signal worked out at 0.00587 relative 10-mer count.

For CCCGCCCACC, the binding signal came out at 0.0105 relative 10-mer count.

In the case of CAGCATCCCC, the binding signal is 0.00165 relative 10-mer count.

Sequence CCAGCCCACC yielded a binding signal of 0.00353 relative 10-mer count.

The sequence CCCCGCTCCC showed a binding signal of 0.0044 relative 10-mer count.

For AGGGGGTGGG, the binding signal is 0.0107 relative 10-mer count.

ACCCTCCCCC returned a binding signal of 0.00766 relative 10-mer count.

Take CACCCCCCCC: the binding signal amounted to 0.00789 relative 10-mer count.

The sequence CCACCCCACG registered a binding signal of 0.00495 relative 10-mer count.

AAAAAAGCAG displayed a binding signal of 0.0227 relative 10-mer count.

The sequence CACCCACCTC had a binding signal of 0.00518 relative 10-mer count.

Take CCGCCCCACC: the binding signal was 0.00894 relative 10-mer count.

ACCCACCTCC yielded a binding signal of 0.00505 relative 10-mer count.

CCATCCCCCC yielded a binding signal of 0.00592 relative 10-mer count.

For AGGGGGGAGG, the binding signal was determined as 0.00789 relative 10-mer count.

The sequence ACCACCACCC displayed a binding signal of 0.00679 relative 10-mer count.

On to CGAAAAAACA, for which the binding signal came out at 0.0022 relative 10-mer count.

The sequence CCCGCCCCCC displayed a binding signal of 0.00982 relative 10-mer count.

In turn, GAAAAAAGCA registered a binding signal of 0.0533 relative 10-mer count.

The target in another assay is ZNF721 DBD2 (Homo sapiens, UniProt Q8TF20-2 395-923). Described as above. The settings on record: protein: ivt; tags: eGFP (N-terminal); dsDNA, one strand shown. An outline of the steps: as §1
Sequence of ZNF721 DBD2 (Q8TF20 383-911): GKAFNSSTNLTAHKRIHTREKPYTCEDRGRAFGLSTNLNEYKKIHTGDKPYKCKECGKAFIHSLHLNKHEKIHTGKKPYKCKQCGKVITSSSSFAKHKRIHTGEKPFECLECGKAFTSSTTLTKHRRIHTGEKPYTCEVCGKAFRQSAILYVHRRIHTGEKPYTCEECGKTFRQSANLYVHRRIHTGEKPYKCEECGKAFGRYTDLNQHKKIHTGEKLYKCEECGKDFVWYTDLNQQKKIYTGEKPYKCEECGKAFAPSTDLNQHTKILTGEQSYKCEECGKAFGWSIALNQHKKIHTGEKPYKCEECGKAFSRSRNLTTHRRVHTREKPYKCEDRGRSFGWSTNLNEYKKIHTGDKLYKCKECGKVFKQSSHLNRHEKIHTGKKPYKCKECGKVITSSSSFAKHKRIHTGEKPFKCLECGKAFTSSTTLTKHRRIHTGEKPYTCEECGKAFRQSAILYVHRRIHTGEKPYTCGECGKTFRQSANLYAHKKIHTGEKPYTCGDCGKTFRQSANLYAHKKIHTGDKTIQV
For the sequence CCCCCCCATC, the binding signal amounted to 0.00324 relative 10-mer count.

With AGCATCCCCA, the binding signal came out at 0.0674 relative 10-mer count.

Sequence CCCCCCCACG returned a binding signal of 0.00443 relative 10-mer count.

For the sequence ACACTTCATA, the binding signal is 0.00144 relative 10-mer count.

For CCCCCACCAA, the binding signal turned out to be 0.00443 relative 10-mer count.

CCCACCCCTA came in with a binding signal of 0.00324 relative 10-mer count.

Consider CACCACCCTC, for which the binding signal is 0.00419 relative 10-mer count.

On to AAGCAGCGTA, for which the binding signal was found to be 0.201 relative 10-mer count.

CCCTTCCCCC registered a binding signal of 0.003 relative 10-mer count.

The sequence CGCCCCTCCC gave a binding signal of 0.00336 relative 10-mer count.

On to CCCCCGTCCC, for which the binding signal is 0.00252 relative 10-mer count.

With ACCCGCCCCA, the binding signal amounted to 0.0012 relative 10-mer count.

For the sequence CCTCCCCACC, the binding signal was found to be 0.00791 relative 10-mer count.

With CCCCGCCCCG, the binding signal was 0.00348 relative 10-mer count.

Sequence CCTCCCTCCC registered a binding signal of 0.00479 relative 10-mer count.

On to AAAAAAGGTA, for which the binding signal was determined as 0.0674 relative 10-mer count.

Sequence AGCATACCCC returned a binding signal of 0.146 relative 10-mer count.

For the sequence CCCCCACCAC, the binding signal worked out at 0.00707 relative 10-mer count.

In the case of CACCCAACCC, the binding signal was determined as 0.00252 relative 10-mer count.

Consider CCACCCCACA, for which the binding signal is 0.00791 relative 10-mer count.

Take AAGTGTATCC: the binding signal is 0.00503 relative 10-mer count.

In turn, CCCCCAGCCC yielded a binding signal of 0.00252 relative 10-mer count.

Sequence CCCGCCCACC registered a binding signal of 0.0024 relative 10-mer count.

For the sequence CAGCATCCCC, the binding signal was determined as 0.154 relative 10-mer count.

Take CCAGCCCACC: the binding signal was 0.00336 relative 10-mer count.

On to CCCCGCTCCC, for which the binding signal was found to be 0.00108 relative 10-mer count.

The sequence AGGGGGTGGG yielded a binding signal of 0.00467 relative 10-mer count.

For the sequence ACCCTCCCCC, the binding signal was determined as 0.00575 relative 10-mer count.

In turn, CACCCCCCCC displayed a binding signal of 0.00384 relative 10-mer count.

Consider CCACCCCACG, for which the binding signal turned out to be 0.00491 relative 10-mer count.

Sequence AAAAAAGCAG had a binding signal of 0.588 relative 10-mer count.

CACCCACCTC registered a binding signal of 0.00312 relative 10-mer count.

CCGCCCCACC: the binding signal is 0.00407 relative 10-mer count.

ACCCACCTCC returned a binding signal of 0.00527 relative 10-mer count.

On to CCATCCCCCC, for which the binding signal stood at 0.0036 relative 10-mer count.

The sequence AGGGGGGAGG registered a binding signal of 0.00384 relative 10-mer count.

For the sequence ACCACCACCC, the binding signal was 0.00611 relative 10-mer count.

In turn, CGAAAAAACA showed a binding signal of 0.161 relative 10-mer count.

CCCGCCCCCC came in with a binding signal of 0.0018 relative 10-mer count.

The sequence GAAAAAAGCA came in with a binding signal of 0.15 relative 10-mer count.
